Test results taken from PubChem BioAssay AID720488 (Milwaukee Institute for Drug Discovery, 2013).
Screen size: about 16,000 compounds; about 960 (6%) were called active.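 How the source made its calls: active means compound fluorescence over control fluorescence at most 0.8, a quencher, or at least a set upper limit, an enhancer; inactive means ratio between 0.8 and the set upper limit.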 The entries come from a sample that favours actives as a whole.

assay: fluorescence interference in NS3h DNA assay – biochemical, ChemBridge library, Cy5 readout, artefact control for HCV NS3 helicase inhibitor project (AID 720488); settings: Cy5-dT15 DNA with NS3h, at 100 µM, actives lie on both sides, signal over control mean, under 1 quenches

Fluorescence interference ratio, inactive:
COC(=O)c1cc(NC(=O)COc2ccc([N+](=O)[O-])cc2)cc(C(=O)OC)c1 1.05
CCC1=NN(C(=O)c2cccc(Br)c2)C(O)(c2ccc(C)cc2)C1 (stereo not given) 0.942
CC(=O)c1ccc(NC(=O)c2c(Cl)cccc2Cl)cc1 1.03
CSc1ccc(C=Nc2ccc(C#N)cc2)cc1 1.07
COc1ccc2occ(C(=O)c3ccc(N=C(C)N(C)C)cc3)c2c1 1.07
CCc1ccccc1NC(=O)C(=O)NCc1ccco1 1.09
COc1ccccc1NC(=O)c1cc(Nc2ccccc2)nc2ccccc12 1.05
O=S(=O)(c1ccc(Br)c2ccccc12)N1CCOCC1 0.956
COc1ccccc1OCC(=O)Nc1nc(-c2cccs2)c(NC(=O)c2ccccc2)s1 0.958
O=C(NC(NC(=O)C(c1ccccc1)c1ccccc1)c1ccc(F)cc1)C(c1ccccc1)c1ccccc1 1.07
NC(=NS(=O)(=O)c1ccccc1)c1ccc(Cl)cc1 1.06
O=C(CSc1nc2ccccc2o1)Nc1ccc2c(c1)OCO2 0.937
CC(C)CC(=O)Nc1cc(C(=O)O)cc(C(=O)O)c1 1.05
O=C(Cc1ccc(Cl)cc1)Nc1nccs1 0.993
CC(C)N1C(=O)/C(=C/c2ccc(O)cc2)SC1=S 0.867
Cc1c(N2C(=O)S/C(=C\c3ccc(N(C)C)cc3)C2=O)c(=O)n(-c2ccccc2)n1C 1.02
Nc1ccc(Sc2ccccc2[N+](=O)[O-])cc1 0.899
Cc1ccc(/C=C/C(=O)Nc2cccc([N+](=O)[O-])c2)o1 0.895
O=C(/C=C/c1ccc(F)cc1)Nc1cccc(Cl)c1Cl 1.01
Cc1ccc(NC(=O)c2cccc(C(=O)Nc3ccc(C)cc3)n2)cc1 0.981
Cc1cccc(NS(=O)(=O)c2ccc([N+](=O)[O-])cc2)n1 0.931
O=C(NC(=S)Nc1ccc2oc(-c3ccc(Br)cc3)nc2c1)c1ccco1 1.09
COC(=O)c1ccccc1NC(=O)c1cncc(Br)c1 0.974
Cc1cc(Br)cc(C)c1NC(=O)c1cc2ccccc2o1 0.937
O=C(CN(c1ccc(Br)cc1)S(=O)(=O)c1ccccc1)NCC1CCCO1 (stereo not given) 1.03
COc1ccc(N2C(=O)C3C4C=CC(C4=C(C)C)C3C2=O)c([N+](=O)[O-])c1 (stereo not given) 0.887
O=C(Nc1ccc(OC(F)(F)F)cc1)c1nn2c(c1Br)NC(c1cccs1)CC2C(F)(F)F (stereo not given) 1
O=C(CSc1ccc(Cl)cc1Cl)Nc1cccc([N+](=O)[O-])c1 0.897
O=C1NC(=Nc2cccc(O)c2)S/C1=C\c1cccc(O)c1 0.898
O=C(NC(=S)Nc1ccc([N+](=O)[O-])cc1O)c1ccc(Br)cc1 0.952
Cc1cc(C(=O)N2CCN(c3cccc(Cl)c3)CC2)ccc1[N+](=O)[O-] 0.957
COC(=O)c1c(C)oc2ccc(OCC(=O)c3ccccc3)cc12 0.818
COc1ccccc1NC(=O)CN(c1cccc([N+](=O)[O-])c1)S(=O)(=O)c1ccccc1 0.943
Cc1cc(/C=N\O)c(C)n1-c1ccc(F)cc1 0.964
CC(=O)OC(OC(C)=O)c1ccc([N+](=O)[O-])s1 0.829
O=C(/C=C\c1ccccc1)Nc1ccc(Br)cn1 0.948
Cc1ccc(NCC(O)COc2ccc(OCC(O)CNc3ccc(C)cc3C)cc2)c(C)c1 (stereo not given) 1.06
CCOc1ccc(C(=O)Nc2ccc(Cl)c(-c3nc4ncccc4o3)c2)cc1Cl 1.17
CCCCOCP(=O)(c1ccccc1)c1ccccc1 1.1
COc1ccc2[nH]cc(CCNC=O)c2c1 1.01
CC(=O)COc1ccc2c(-c3ccccc3)cc(=O)oc2c1 0.969
O=C1/C(=C\c2cccc(C(F)(F)F)c2)SC(=S)N1c1ccccc1 1.08
O=C(COc1ccccc1Cl)Nc1ccc(O)cc1C(=O)O 1
CCOc1cccc2c1NC(C)(C)c1sn(-c3ccccc3)c(=S)c1-2 0.947
CCOC(=O)C(C#N)C(=S)Nc1ccccc1 (stereo not given) 1.02

Fluorescence interference ratio, active:
CS(=O)(=O)N1CCN(C(=O)Cc2ccccc2)CC1 0.765
CN(C)/C=C(/Cl)C=C1C(=O)c2ccccc2C1=O 0.757
CC(C)COc1ccc(C(=O)Nc2cc([N+](=O)[O-])ccc2Cl)cc1 0.656
CC(=O)c1cccc(NC(=O)c2ccc(N(Cc3ccc(Cl)cc3)S(C)(=O)=O)cc2)c1 0.635
O=C(NC(=S)Nc1ccc(-c2nc3cc(Cl)ccc3o2)cc1)c1ccco1 2.04
COCCCNC(=O)CN(c1ccc(OC)cc1OC)S(=O)(=O)c1ccc(C)cc1 1.23
O=C(Nc1cc([N+](=O)[O-])ccc1O)c1ccc(C(=O)Nc2cc([N+](=O)[O-])ccc2O)cc1 1.24
O=[N+]([O-])c1ccc(-c2ccc(I)cc2)cc1 0.706
CCOC(=O)c1c(-c2ccc(C)cc2C)csc1NC(=S)NC(=O)c1ccccc1 1.21
CC1=NN(C(=O)c2ccc(Br)cc2)C(O)(c2ccccc2)C1 (stereo not given) 0.753
